Screens (PubChem BioAssay)
JMJD2A Tudor – qHTS Assay for Inhibitors of JMJD2A-Tudor Domain | Lysine-specific demethylase 4A (Homo sapiens), O75164 | AlphaScreen JMJD2A-Tudor / H3K4me3 peptide binding | Potency, µM (series often up to 114 µM), without a hit: at the top dose activity change, negative = inhibition, hits mostly inhibitors | actives 4.4% (n = 390,000) | AID 504339, 2011; further: on the % scale 0 is the no-effect control and ±100 the full control effect; nearly all actives have a fitted effect of over 50% in size
PLK1 PBD inh – qHTS for Inhibitors of PLK1-PDB (polo-like kinase 1 - polo-box domain): Primary Screen | Plk1 PBD binding of FITC phosphopeptide, fluorescence polarization | Potency, µM, without a hit: max response, negative = inhibition, most hits filed as inhibitors | actives 2.8% (n = 360,000); further: series mostly up to about 57 µM; on the % scale 0 is the no-effect control and ±100 the full control effect; nearly all actives have a fitted effect of over 65% in size
G9a inh – qHTS Assay for Inhibitors of Histone Lysine Methyltransferase G9a. actives 8.8% (n = 350,000). G9a H3K9 monomethylation, AlphaScreen, 2 h. Potency, µM (doses to about 102 µM), for the others: top-dose activity, negative = inhibition, usual class: inhibitors. AID 504332, 2011; further: on the % scale 0 is the no-effect control and ±100 the full control effect; nearly all actives have a fitted effect of over 75% in size
Target sequence (Q96KQ7 913-1193 limits assumed): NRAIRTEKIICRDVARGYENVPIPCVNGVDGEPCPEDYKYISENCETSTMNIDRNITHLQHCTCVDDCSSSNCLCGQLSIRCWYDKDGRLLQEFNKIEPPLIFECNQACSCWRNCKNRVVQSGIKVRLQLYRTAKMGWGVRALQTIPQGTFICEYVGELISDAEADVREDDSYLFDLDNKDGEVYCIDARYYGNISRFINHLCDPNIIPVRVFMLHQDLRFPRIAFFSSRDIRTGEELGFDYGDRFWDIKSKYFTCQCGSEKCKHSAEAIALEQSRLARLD
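Chemiluminescent proximity detection of H3K9 monomethylation, read after 10 min bead incubation in the dark. Reaction: 20 nM G9a, 500 nM biotin-H3K9 peptide, 20 uM SAM cofactor, 2 h, room temperature, following 15 min enzyme-compound preincubation.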
HP1b binding inh – HTS for Inhibitors of HP1-beta Chromodomain Interactions with Methylated Histone Tails; Chromobox protein homolog 1 (Homo sapiens), P83916; actives 0.56% (n = 390,000); AID 540317, 2011; AlphaScreen HP1-beta / biotin-H3K9me3 peptide binding; Potency, µM (titrated, usually from 114 µM), without a hit: at the highest dose activity change, negative = inhibition, usual class: inhibitors; further: nearly all actives have a fitted effect of over 70% in size
Target sequence (P83916 whole entry, looked up): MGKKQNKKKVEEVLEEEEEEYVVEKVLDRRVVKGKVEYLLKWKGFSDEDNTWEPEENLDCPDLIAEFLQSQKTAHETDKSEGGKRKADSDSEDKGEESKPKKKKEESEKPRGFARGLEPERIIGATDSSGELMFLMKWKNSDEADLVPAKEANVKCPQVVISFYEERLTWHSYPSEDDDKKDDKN
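HP1-beta protein (50 nM final) preincubated 30 min at room temperature with biotinylated H3(1-18)K9me3 peptide (50 nM) in PBS pH 7.4, 0.01% Tween-20, then compound added for 30 min. AlphaScreen streptavidin donor/nickel chelate acceptor beads (10 ug/mL final), 30 min dark, luminescence read.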
Sfp inh – qHTS Assay for Inhibitors of Bacillus subtilis Sfp phosphopantetheinyl transferase (PPTase); AID 1490, 2009; actives 3.5% (n = 310,000); Biochemical Sfp PPTase activity, qHTS; Potency, µM, inactives show largest response in the series, negative = inhibition, hits mostly inhibitors; 4'-phosphopantetheinyl transferase ffp (Bacillus subtilis), Q9F4F7;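 further: the enzyme is Sfp with the accession as filed and its product quenches rhodamine fluorescence; 0% = enzyme reaction without inhibitor and -100% = no enzyme wells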
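Compounds were incubated with enzyme (final 15 nM) for 15 min at room temperature before substrate addition started the reaction. Fluorescence at 525 nm excitation, 598 nm emission was recorded immediately and after 30 minutes.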
BAZ2B block – qHTS Assay for Inhibitors of BAZ2B | AlphaScreen BAZ2B-H3K14Ac peptide displacement | Potency, µM (top dose mostly 114 µM), for inactives: at the highest dose activity change, negative = inhibition, most hits filed as inhibitors | actives 4.4% (n = 360,000); further: on the % scale 0 is the no-effect control and ±100 the full control effect; nearly all actives have a fitted effect of over 60% in size
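Compounds, titrated to a top concentration of 110 uM, were incubated 30 min at room temperature with preformed BAZ2B/acetyl-K14 H3 peptide complex (50 nM each). Proximity signal was measured by AlphaScreen after 20 min with beads.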
An asterisk follows results filed as active; [ ] = another dose, or the depositor's remark. In the library only some 12% were active in any assay of this set; here they are far more common. The call rests on the fitted dose curve; in most records, active means well fitted curve in the direction sought with a large enough effect; inconclusive means small, poorly fitted or top-dose-only effect, or another doubt; inactive means no such curve, though single readings can be large; an effect the other way counts as inactive or inconclusive. Potency means the concentration at half of the fitted maximal effect.

How did CSc1nsc(SC)c1C(=O)Nc1ccc(C)cc1 do in these assays?
JMJD2A Tudor: -11.7%; PLK1 PBD inh: -6.9%; G9a inh: 25.1µM*; HP1b binding inh: 22.7%; Sfp inh: 6.6%; BAZ2B block: inconclusive

What do the screens show for `CCOc1ccccc1C1CC(=O)NC(C)=C1C(=O)OCc1ccc(C)cc1` (stereo not given)?
JMJD2A Tudor: -25.7%; G9a inh: -30.2%[59 µM]; HP1b binding inh: 5.7%; BAZ2B block: -11.0%

How did CC1(C(=O)O)NCCc2cc(O)c(O)cc21 (stereo not given) do in these assays?
G9a inh: 17.8µM*; Sfp inh: 56.2µM*

Results for COc1ccc(Cn2cc(C(=O)c3ccc(Cl)cc3)c(=O)c3cc4c(cc32)OCO4)cc1 ?
JMJD2A Tudor: -24.6%; G9a inh: -29.8%[59 µM]; HP1b binding inh: 16.6%; BAZ2B block: -36.5%

How did Cc1cc2c(cc1S(=O)(=O)NCc1ccc(F)cc1)OCC(=O)N2 do in these assays?
JMJD2A Tudor: -23.4%; G9a inh: -41.7%[59 µM]; HP1b binding inh: 19.7%; BAZ2B block: -26.6%

What do the screens show for `O=C(NC(=S)N(CC1CCC1)CC1CCCO1)c1cccc([N+](=O)[O-])c1` (stereo not given)?
JMJD2A Tudor: -35.0%; PLK1 PBD inh: -24.6%; G9a inh: 50.1µM*; HP1b binding inh: -4.2%; Sfp inh: -2.4%; BAZ2B block: inconclusive

How did COc1ccc(OC)c(CN2CCN(C(=O)c3ccco3)CC2)c1 do in these assays?
JMJD2A Tudor: 0.794µM*; PLK1 PBD inh: -6.3%; G9a inh: 17.8µM*; HP1b binding inh: inconclusive; Sfp inh: -29.2%; BAZ2B block: inconclusive

How did O=C(NC1CCCCCC1)c1ccc(S(=O)(=O)NCc2ccco2)cc1 do in these assays?
JMJD2A Tudor: 0.0%; PLK1 PBD inh: -6.6%; G9a inh: -4.5%[59 µM]; HP1b binding inh: 4.9%; Sfp inh: 2.4%; BAZ2B block: 9.6%

Results for COc1cnc(-c2ccccn2)nc1NC(C)C ?
JMJD2A Tudor: 22.4µM*; PLK1 PBD inh: -8.1%; G9a inh: 56.2µM*; HP1b binding inh: 16.0%; Sfp inh: 7.08µM*; BAZ2B block: 3.16µM*

What do the screens show for `Cc1ccc(S(=O)(=O)N(Cc2ccccc2)c2ccccc2C(=O)Nc2ccccc2C(=O)NCc2ccco2)cc1`?
JMJD2A Tudor: -19.6%; PLK1 PBD inh: -9.7%; G9a inh: -35.8%[59 µM]; HP1b binding inh: 35.4%; Sfp inh: 13.8%; BAZ2B block: -25.7%

Results for CC(C)C[C@@H]1NC(=O)[C@H](C(C)C)NC(=O)c2cc([N+](=O)[O-])cc(I)c2OCC[C@@H](C(N)=O)NC1=O ?
JMJD2A Tudor: -24.6%; PLK1 PBD inh: -12.3%; G9a inh: 44.7µM*; HP1b binding inh: 38.2%; Sfp inh: 5.6%; BAZ2B block: -35.0%

Results for Cc1cccc(C2c3[nH]c4ccccc4c3CCN2C(=O)c2cc3c([nH]c2=O)CCCC3)n1 (stereo not given) ?
JMJD2A Tudor: inconclusive; PLK1 PBD inh: -2.9%; G9a inh: -8.4%[12.7 µM]; HP1b binding inh: -10.1%; Sfp inh: 2.3%; BAZ2B block: 44.7µM*

How did COc1ccccc1N1CCN(S(=O)(=O)c2ccc([N+](=O)[O-])cc2)CC1 do in these assays?
PLK1 PBD inh: -3.6%

What do the screens show for `Nn1c(SCc2c(F)cccc2F)nnc1-c1ccccn1`?
JMJD2A Tudor: 8.91µM*; PLK1 PBD inh: -5.5%; G9a inh: -35.9%; HP1b binding inh: -5.0%; Sfp inh: 15.6%; BAZ2B block: 12.6µM*

Results for O=C(NC(=S)Nc1cccc2cc(O)ccc12)c1ccco1 ?
JMJD2A Tudor: -27.3%; PLK1 PBD inh: -14.7%; G9a inh: 15.8µM*; HP1b binding inh: 0.0%; Sfp inh: -18.0%; BAZ2B block: inconclusive

Results for Cc1sc2ncnc(N3CCCCC3)c2c1C ?
JMJD2A Tudor: 11.3%; PLK1 PBD inh: -4.1%; G9a inh: 35.2%[12.7 µM]; HP1b binding inh: 34.9%; Sfp inh: 11.7%; BAZ2B block: 6.8%

What do the screens show for `O=C(O)c1cccc(Nc2ccc([N+](=O)[O-])c3nonc23)c1`?
JMJD2A Tudor: -12.0%; PLK1 PBD inh: 8.5%; G9a inh: 70.8µM*; HP1b binding inh: inconclusive; Sfp inh: 2.4%; BAZ2B block: inconclusive

How did Cc1[nH]nc2c1C(c1ccc(F)cc1)C(C#N)=C(N)O2 (stereo not given) do in these assays?
JMJD2A Tudor: -17.8%[11.4 µM]; PLK1 PBD inh: -16.6%; G9a inh: -2.0%[59 µM]; HP1b binding inh: 33.9%; Sfp inh: 12.8%

Results for O=C1CCSc2ccc(S(=O)(=O)Nc3cccc(C(F)(F)F)c3)cc2N1 ?
JMJD2A Tudor: 2.9%; G9a inh: 1.2%[59 µM]; HP1b binding inh: 36.2%; BAZ2B block: 6.8%[57.1 µM]

How did O=C(c1ccc(CSc2nc3ccncc3n2Cc2cccc(F)c2)cc1)N1CCCCCC1 do in these assays?
JMJD2A Tudor: -22.8%; G9a inh: 2.2%[59 µM]; HP1b binding inh: 25.2%; BAZ2B block: -5.7%

What do the screens show for `CCNc1nc(C#N)nc(N2CCOCC2)n1`?
JMJD2A Tudor: -12.3%[57.1 µM]; HP1b binding inh: 25.4%[57 µM]

Results for C=CCn1cc(/C=N/NC(=O)COc2cccc3cccnc23)c2ccccc21 ?
JMJD2A Tudor: inconclusive; PLK1 PBD inh: 3.1%; G9a inh: inconclusive; HP1b binding inh: 9.0%; Sfp inh: inconclusive; BAZ2B block: inconclusive

Results for Cc1cc(OCC(=O)N(Cc2ccc(N(C)C)cc2)CC2CCCO2)ccc1Cl (stereo not given) ?
JMJD2A Tudor: 35.5µM*; G9a inh: 12.6µM*; HP1b binding inh: inconclusive; BAZ2B block: 28.2µM*

How did Cc1ccc(-c2n[nH]c(=S)n2/N=C/C=C\c2ccccc2[N+](=O)[O-])cc1 do in these assays?
JMJD2A Tudor: inconclusive; PLK1 PBD inh: -26.6%; G9a inh: inconclusive; HP1b binding inh: -7.4%; Sfp inh: -24.5%; BAZ2B block: inconclusive

What do the screens show for `COc1cccc(C(=O)NC2CC3CCCC(C2)N3CC(=O)Nc2ccc(N(C)C)cc2)c1` (stereo not given)?
JMJD2A Tudor: 39.8µM*; PLK1 PBD inh: -5.9%; G9a inh: 29.0%[0.501 µM]; HP1b binding inh: inconclusive; Sfp inh: 3.6%; BAZ2B block: 44.7µM*
